Data published in PubChem BioAssay (NCI).
Compounds without any hit were thinned out: in the full panel of roughly 79,000, 15% have a hit. Calls of active or inactive are those of the source. Cut-off read from the data, not from the text of the source: active = growth inhibition above about 70%; inactive = the rest.

Key:
[1] = NCI Yeast Anticancer Drug Screen. Data for the wt2 strain (AID 169); conditions: S. cerevisiae wt2 strain growth inhibition, stronger effect = higher value
Summary of the method: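 Against vehicle-treated controls, the growth of yeast exposed to each compound was compared, and the inhibition was recorded.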

[2] = NCI Yeast Anticancer Drug Screen. Data for the mlh1 strain (AID 171);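 note: 0% = growth of vehicle-treated control cultures of the same strain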; conditions: S. cerevisiae mlh1 strain growth inhibition, stronger effect = higher value
Summary of the method: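 Measured: yeast growth. Reference: vehicle-treated controls. Organism: strain with a defined alteration affecting DNA damage repair or cell cycle control, treated with compound.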

[3] = NCI Yeast Anticancer Drug Screen. Data for the sgs1 strain (AID 173);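 note: 0% = growth of vehicle-only control cultures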; conditions: S. cerevisiae sgs1 mutant, stronger effect = higher value
Summary of the method: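 Each compound was added to cultures of the altered yeast strain. Growth was recorded, and inhibition was derived by comparison with vehicle controls.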

[4] = NCI Yeast Anticancer Drug Screen. Data for the mlh1 rad18 strain (AID 175); conditions: S. cerevisiae mlh1 rad18 strain growth inhibition, stronger effect = higher value
Summary of the method: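 Genetically defined yeast (DNA repair-deficient) exposed to compounds; growth inhibition determined relative to vehicle.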

[5] = NCI Yeast Anticancer Drug Screen. Data for the rad18 strain (AID 177); conditions: S. cerevisiae rad18 mutant growth inhibition, stronger effect = higher value
Summary of the method: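 Vehicle-treated cultures served as the baseline for scoring compound-induced growth inhibition in DNA-repair-mutant yeast.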

[6] = NCI Yeast Anticancer Drug Screen. Data for the rad52 strain (AID 147);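 note: 0% = growth of vehicle-treated control cultures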; conditions: S. cerevisiae rad52 mutant growth inhibition, stronger effect = higher value
Summary of the method: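 The repair-mutant yeast strain was incubated with compounds, then growth was read and inhibition derived relative to vehicle.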

[7] = NCI Yeast Anticancer Drug Screen. Data for the wt1 strain (AID 149);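 note: 0% = growth of vehicle-treated wt1 cultures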; conditions: S. cerevisiae wt1 strain (SPY 50644) growth inhibition, stronger effect = higher value
Summary of the method: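 Each compound is tested on wt1 yeast and the loss of growth versus vehicle gives the inhibition value.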

[8] = NCI Yeast Anticancer Drug Screen. Data for the rad50EPP+ strain (AID 151);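 note: 0% = growth of vehicle-treated control cultures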; conditions: S. cerevisiae rad50 mutant strain, stronger effect = higher value
Summary of the method: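 Vehicle-normalised growth inhibition; rad50EPP+ yeast strain, altered in DNA damage repair, compound-treated.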

[9] = NCI Yeast Anticancer Drug Screen. Data for the mgt1 strain (AID 153); conditions: S. cerevisiae mgt1 mutant growth inhibition, stronger effect = higher value
Summary of the method: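 Vehicle-normalized growth inhibition is determined in mgt1 yeast, a strain selected for a defined alteration in DNA repair or cell cycle control.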

[10] = NCI Yeast Anticancer Drug Screen. Data for the rad50 strain (AID 155);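 note: 0% = growth of vehicle-only cultures of the same strain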; conditions: S. cerevisiae rad50 strain growth inhibition, stronger effect = higher value
Summary of the method: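 Vehicle-treated cultures provide the reference for the growth inhibition reported for compound-exposed, repair-deficient yeast.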

[11] = NCI Yeast Anticancer Drug Screen. Data for the mec2-1 strain (AID 157); conditions: S. cerevisiae mec2-1 strain, stronger effect = higher value
Summary of the method: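 Mutant yeast (mec2-1) grown with compound; growth inhibition relative to vehicle control reported.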

[12] = NCI Yeast Anticancer Drug Screen. Data for the rad14 strain (AID 159);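 note: 0% = growth of vehicle-treated control cultures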; conditions: S. cerevisiae rad14 strain growth inhibition, stronger effect = higher value
Summary of the method: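 Inhibition of growth is reported for a repair-deficient yeast mutant following compound treatment, calculated relative to cultures that received vehicle.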

[13] = NCI Yeast Anticancer Drug Screen. Data for the sgs1 mgt1 strain (AID 161);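 note: 0% = growth of cultures given vehicle only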; conditions: S. cerevisiae sgs1 mgt1 strain, stronger effect = higher value
Summary of the method: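 This yeast growth screen uses a strain with defined DNA-repair lesions; compound-treated growth is compared with vehicle-treated growth.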

[14] = NCI Yeast Anticancer Drug Screen. Data for the CLN2oe strain (AID 163);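 note: 0% = growth of vehicle-only control cultures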; conditions: S. cerevisiae CLN2oe strain, stronger effect = higher value
Summary of the method: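 Compounds are applied to yeast harbouring a defined cell-cycle control change; reduced growth compared with vehicle-treated controls gives the value.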

[15] = NCI Yeast Anticancer Drug Screen. Data for the cln2 rad14 strain (AID 165);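 note: 0% = growth equal to vehicle treated cultures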; conditions: S. cerevisiae cln2 rad14 strain, stronger effect = higher value
Summary of the method: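 Readout is yeast growth inhibition versus vehicle-treated controls, using a strain with cln2 and rad14 alterations exposed to compound.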

[16] = NCI Yeast Anticancer Drug Screen. Data for the bub3 strain (AID 167); conditions: S. cerevisiae bub3 mutant strain, stronger effect = higher value
Summary of the method: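 Mutant yeast screening strain plus compound; vehicle-treated cultures serve as the 0% inhibition reference.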

[17] = at 5.0 µM (retest, dose inferred, filed as 0.5)
[18] = at 50.0 µM (retest, dose inferred, filed as 5.0)

Measured: growth inhibition

O=C(NCCCCN1CC2CCCC2C1)C(C1CCCCC1)C1CCCCC1 (centres undefined)
active: [1]; at 33.0 µM 93% | [1]; at 100.0 µM 98% | [2]; at 33.0 µM 91% | [2]; at 100.0 µM 99% | [3]; at 33.0 µM 94% | [3]; at 100.0 µM 98% | [4]; [18] 96% | [4]; at 50.0 µM 73% | [5]; at 33.0 µM 90% | [5]; at 100.0 µM 98%
inactive: [1]; at 1.2 µM 2% | [1]; at 3.7 µM 5% | [1]; at 11.0 µM 25% | [2]; at 1.2 µM 7% | [2]; at 3.7 µM 5% | [2]; at 11.0 µM 25% | [3]; at 1.2 µM 9% | [3]; at 3.7 µM 11% | [3]; at 11.0 µM 34% | [4]; [17] 16% | [5]; at 1.2 µM 16% | [5]; at 3.7 µM 23% | [5]; at 11.0 µM 49%

O=C1CCC(Cc2ccccc2)CN1 (centres undefined)
active: [9]; at 100.0 µM 93% | [13]; [18] 80% | [13]; at 50.0 µM 81.5% | [1]; at 100.0 µM 92% | [2]; at 100.0 µM 90% | [3]; at 100.0 µM 93%
inactive: [6]; at 1.2 µM -1% | [6]; at 3.7 µM -1% | [6]; at 11.0 µM -2% | [6]; at 33.0 µM -3% | [6]; at 100.0 µM 0% | [7]; at 1.2 µM -3% | [7]; at 3.7 µM -2% | [7]; at 11.0 µM 1% | [7]; at 33.0 µM -2% | [7]; at 100.0 µM -1% | [8]; at 1.2 µM -1% | [8]; at 3.7 µM 0% | [8]; at 11.0 µM 12% | [8]; at 33.0 µM 25% | [8]; at 100.0 µM 42% | [9]; at 1.2 µM -1% | [9]; at 3.7 µM -5% | [9]; at 11.0 µM -1% | [9]; at 33.0 µM 68% | [10]; at 1.2 µM -1% | [10]; at 3.7 µM -2% | [10]; [17] 10% | [10]; at 11.0 µM -2% | [10]; at 33.0 µM -3% | [10]; [18] 7% | [10]; at 50.0 µM 7.1% | [10]; at 100.0 µM -1% | [11]; at 1.2 µM -1% | [11]; at 3.7 µM -1% | [11]; [17] -11% | [11]; at 11.0 µM 0% | [11]; at 33.0 µM -1% | [11]; [18] -3% | [11]; at 50.0 µM 19.7% | [11]; at 100.0 µM 3% | [12]; at 1.2 µM -2% | [12]; at 3.7 µM -1% | [12]; at 11.0 µM -2% | [12]; at 33.0 µM -1% | [12]; at 100.0 µM 1% | [13]; [17] 3% | [14]; at 1.2 µM -8% | [14]; at 3.7 µM -5% | [14]; at 11.0 µM 3% | [14]; at 33.0 µM -4% | [14]; at 100.0 µM -6% | [15]; [17] -2% | [15]; [18] 4% | [15]; at 50.0 µM 0.15% | [16]; at 1.2 µM -4% | [16]; at 3.7 µM -5% | [16]; [17] -11% | [16]; at 11.0 µM -5% | [16]; at 33.0 µM -7% | [16]; [18] -8% | [16]; at 50.0 µM 10.9% | [16]; at 100.0 µM -8% | [1]; at 1.2 µM -3% | [1]; at 3.7 µM 0% | [1]; at 11.0 µM 3% | [1]; at 33.0 µM 50% | [2]; at 1.2 µM -3% | [2]; at 3.7 µM -2% | [2]; at 11.0 µM 0% | [2]; at 33.0 µM 37% | [3]; at 1.2 µM 0% | [3]; at 3.7 µM 1% | [3]; at 11.0 µM 11% | [3]; at 33.0 µM 62% | [4]; [17] -9% | [4]; [18] 1% | [4]; at 50.0 µM 3.7% | [5]; at 1.2 µM 1% | [5]; at 3.7 µM -2% | [5]; at 11.0 µM 4% | [5]; at 33.0 µM 0% | [5]; at 100.0 µM 1%

O=C1C(/C=C/c2ccc(Cl)cc2)=NNC2N1N=C1NC(=O)C3(NN12)c1ccccc1-c1ccccc13 (centres undefined)
inactive: [6]; at 1.2 µM -2% | [6]; at 3.7 µM -2% | [6]; at 11.0 µM -1% | [6]; at 33.0 µM -3% | [6]; at 100.0 µM 10% | [7]; at 1.2 µM 1% | [7]; at 3.7 µM 2% | [7]; at 11.0 µM 1% | [7]; at 33.0 µM 2% | [7]; at 100.0 µM 6% | [8]; at 1.2 µM -1% | [8]; at 3.7 µM -3% | [8]; at 11.0 µM 1% | [8]; at 33.0 µM 0% | [8]; at 100.0 µM 10% | [9]; at 1.2 µM -2% | [9]; at 3.7 µM -2% | [9]; at 11.0 µM -2% | [9]; at 33.0 µM -13% | [9]; at 100.0 µM 4% | [10]; at 1.2 µM -7% | [10]; at 3.7 µM -15% | [10]; [17] -10% | [10]; at 11.0 µM -21% | [10]; at 33.0 µM -1% | [10]; [18] 22% | [10]; at 100.0 µM 12% | [11]; at 1.2 µM 0% | [11]; at 3.7 µM 1% | [11]; [17] -10% | [11]; at 11.0 µM 0% | [11]; at 33.0 µM 5% | [11]; [18] 25% | [11]; at 100.0 µM 9% | [12]; at 1.2 µM -1% | [12]; at 3.7 µM -2% | [12]; at 11.0 µM -1% | [12]; at 33.0 µM 0% | [12]; at 100.0 µM 5% | [13]; [17] -4% | [13]; [18] 22% | [14]; at 1.2 µM -3% | [14]; at 3.7 µM -3% | [14]; at 11.0 µM 1% | [14]; at 33.0 µM 9% | [14]; at 100.0 µM 14% | [15]; [17] 18% | [15]; [18] 32% | [15]; at 50.0 µM 62.9% | [16]; at 1.2 µM -2% | [16]; at 3.7 µM 1% | [16]; [17] -19% | [16]; at 11.0 µM 0% | [16]; at 33.0 µM -2% | [16]; [18] -12% | [16]; at 100.0 µM 1% | [1]; at 1.2 µM -2% | [1]; at 3.7 µM -2% | [1]; at 11.0 µM -2% | [1]; at 33.0 µM 1% | [1]; at 100.0 µM 4% | [2]; at 1.2 µM 0% | [2]; at 3.7 µM 0% | [2]; at 11.0 µM 1% | [2]; at 33.0 µM 2% | [2]; at 100.0 µM 4% | [3]; at 1.2 µM -1% | [3]; at 3.7 µM 0% | [3]; at 11.0 µM -1% | [3]; at 33.0 µM 1% | [3]; at 100.0 µM 3% | [4]; [17] -34% | [4]; [18] 62% | [5]; at 1.2 µM -3% | [5]; at 3.7 µM -1% | [5]; at 11.0 µM -1% | [5]; at 33.0 µM 0% | [5]; at 100.0 µM 17%
active: [10]; at 50.0 µM 83.3% | [11]; at 50.0 µM 76.2% | [13]; at 50.0 µM 73.5% | [16]; at 50.0 µM 87.2% | [4]; at 50.0 µM 87.7%
